Data reported in the supplement of paper PMC3334620.
Whole data set: some 33,000 sequences, median “E-score (-0.5 to 0.5)” near -0.021, cut for the highest 2% near 0.32. This excerpt belongs to a sample that is enriched for the highest values.

Biological target: T1, Zap1 (UniProt P47043)
T1 sequence: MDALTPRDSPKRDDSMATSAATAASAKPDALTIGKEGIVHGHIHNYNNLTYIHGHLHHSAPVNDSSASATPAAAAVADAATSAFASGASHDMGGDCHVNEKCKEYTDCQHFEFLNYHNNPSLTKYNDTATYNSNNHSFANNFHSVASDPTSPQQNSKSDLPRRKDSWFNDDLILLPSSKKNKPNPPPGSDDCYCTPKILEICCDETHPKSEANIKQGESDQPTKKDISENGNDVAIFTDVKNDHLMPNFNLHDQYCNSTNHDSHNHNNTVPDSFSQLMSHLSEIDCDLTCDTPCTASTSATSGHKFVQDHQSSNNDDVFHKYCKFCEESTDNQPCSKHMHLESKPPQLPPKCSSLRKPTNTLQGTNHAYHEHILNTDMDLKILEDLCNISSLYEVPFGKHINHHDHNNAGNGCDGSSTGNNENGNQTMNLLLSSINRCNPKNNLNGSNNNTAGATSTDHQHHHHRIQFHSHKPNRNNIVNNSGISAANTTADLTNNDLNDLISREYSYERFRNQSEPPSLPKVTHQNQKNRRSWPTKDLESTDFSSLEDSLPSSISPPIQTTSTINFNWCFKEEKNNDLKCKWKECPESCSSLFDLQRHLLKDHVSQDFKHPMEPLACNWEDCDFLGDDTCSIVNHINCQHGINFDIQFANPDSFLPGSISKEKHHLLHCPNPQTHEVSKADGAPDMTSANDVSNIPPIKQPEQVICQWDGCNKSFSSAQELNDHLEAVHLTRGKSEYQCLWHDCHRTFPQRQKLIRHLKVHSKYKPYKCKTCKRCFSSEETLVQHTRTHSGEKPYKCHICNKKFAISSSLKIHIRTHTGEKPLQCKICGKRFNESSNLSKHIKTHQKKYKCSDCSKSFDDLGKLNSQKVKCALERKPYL
Test: PBM E-score (8-mer binding enrichment) (E-score (-0.5 to 0.5)); higher = stronger / more preferred TF binding
Conditions: protein concentration: 200 nM; construct: GST-full length
Procedure, shortened: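 Each ungapped eight-base word and its reverse complement, pooled, received an E-score from the Universal PBM Analysis Suite. Underlying scans, normalised with masliner, recorded fluorescent anti-GST bound to GST-tagged yeast transcription factors. These were applied at about 100-200 nM to universal all-10-mer Agilent arrays double-stranded by primer extension.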

Sequence	PBM E-score
ATATGACG	-0.122
CCTGTGAG	0.133
ATACCTCC	-0.0021
AACCTGAA	0.144
ACCACCCC	-0.00264
CACCTCTC	-0.242
GCCTACTA	-0.0183
GGGGTTCA	0.0745
CATGCGAC	0.014
ACCCCTAG	0.341
ATGCTAGG	-0.159
ACCAGGGT	0.358
AGTTACTA	0.129
CAAAGGTA	0.267
AGTTAACA	0.117
ACAACCAT	0.322
ACACGCTA	-0.194
ACCCTTAC	0.29
GAAGCCCC	-0.272
CAGGTAAA	0.133
CGGTGACG	0.0241
ATTAATAC	0.344
GGGTAAAA	0.306

Sequence	PBM E-score
CACCCAAA	0.255
CGAACACA	0.085
CGGGCGAG	-0.0126
ATAACCAT	0.457
GTCCCAAA	0.0529
GAGAACTC	-0.146
AAGGTCGC	0.193
CTAATGCA	0.132
CAACTGTC	-0.0568
AATGACCG	0.216
AGATTGAA	-0.0374
TCGCGAGA	0.117
ATCCTTTG	0.161
CCCCTTGA	0.119
CATTAACC	0.379
AACCCGGT	0.249
ACCCTTAT	0.404
CCTAGCGC	-0.0463
CCTTCACA	0.0885
AAGTCACA	-0.034
TACCTATA	0.337
ATATCTGG	-0.138
CTTAGGGC	0.0876

Sequence	PBM E-score
GACCTTTA	0.401
CCGGGTTC	0.247
CCCTTGAC	0.193
CTAGGTAC	0.115
CCACAGCC	-0.17
CTCCTGTA	-0.0674
AAGGTCTG	0.15
ATGGGTTG	0.234
CAAACCTA	0.166
GAAAGGTA	0.363
ACTAAATG	-0.036
GCCACACA	-0.0586
AAAGGACA	0.177
CGTACCTA	-0.117
CGCTATCA	-0.078
GCCGCATA	0.102
ACGTACCA	-0.0952
AAGGGGTA	0.334
TAGACATA	0.0776
AGGGGTCG	0.0682
CGTAGTTA	0.177
TAAGGGGA	0.00031
GGTACCAA	0.337

Sequence	PBM E-score
ATCTCGTA	-0.0363
CCCTTTAG	0.127
AGTTGTGA	0.193
TCGACTCA	-0.0722
GCCCCACC	0.283
GGTAGTTA	0.339
ATCTGGAA	-0.00838
CCCGGTTA	0.25
AGTTCAGG	0.0101
GACCACAA	0.185
GAGTACAC	-0.0741
AAACTTCA	0.00932
AAACCTGT	0.0581
AACGGTTA	0.397
ACCTAAGG	0.185
CCATACCC	0.29
ACTATAGT	0.197
AAAAAGGT	0.403
TCCACCCA	-0.233
GAGCTTAA	-0.0983
CCCCCTCG	-0.135
CGTCTAGC	-0.21
ACCTAGGC	-0.26

Sequence	PBM E-score
ACCCAAAG	0.271
AAATACCG	0.162
TACCTTCA	0.255
ACCCCTAA	0.278
TAGGGTCA	0.408
CACCCTAC	0.328
AAACCATA	0.202
ACTGAATC	-0.0382
ACAACCAG	0.23
CCGGTACA	0.149
CGTGACCC	0.418
CACTGTAA	0.0817
CGCTGCGC	-0.373
CCATGACG	0.0693
ACGGTACG	0.0714
AAGGGTGA	0.293
CCCTAAGG	0.402
GCACCCTA	0.297
AATCGTCG	-0.21
ACCAATCG	0.0293
AGTGACCC	0.347
GTAGGGAC	-0.0704
GTAGCAAC	-0.0913

Sequence	PBM E-score
ACCCCTTA	0.344
GGGACCCA	0.198
GGGTACCC	0.469
CAGATTAA	0.118
ATACCCCC	0.221
TACCTTAA	0.296
GTCGAGCA	-0.236
ATCTAACC	0.226
CAACCTTC	0.313
ACCTCTAG	0.411
CTTAACCA	0.376
ACCCTACC	0.364
ATACGGCA	0.0784
CCAATAGA	-0.224
TGGGTTAA	0.359
ACCCTCGA	0.143
CCTGTTGC	0.0211
AGAACCCA	0.19
AGTTAAGA	0.00562
ATTAGAAA	0.0663
ATGCCACC	-0.11
CTAACCAC	0.325
AGCTACAT	-0.263

Sequence	PBM E-score
CGAGTAAG	0.119
CCTCAATC	0.158
TTGCTAAA	-0.0992
CACCTATA	0.0311
AAAACCCA	0.258
CAGTTACG	-0.0217
AGAAGAGA	-0.205
ATGGGTTA	0.455
GGGTTAAA	0.443
CGAGGGTC	0.245
ATCAGTAC	-0.0201
CAGGTTGC	0.0972
AGAGCAAG	-0.196
AGGTTACG	0.459
CTGGTAAC	0.255
ATCCTTTA	0.092
CAGCTCAA	-0.0501
CTTAAGGA	0.119
